SW480 rerep – inducers of DNA re-replication in SW480 colon cancer cells; SW480 DNA re-replication, Hoechst DNA content imaging, 48 h; actives 1.8% (n = 340,000); Potency, µM (series often up to 46.1 µM), hits mostly activators; further: nearly all actives have a fitted effect of over 55% in size
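First, 250 cells per well were seeded. Next, compound or vehicle (23 nL) was pinned in, plates sat 48 hr at 37 C. Finally Hoechst was added for 40 min before fluorescence scanning.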
RORgamma inh – blocks mouse ROR gamma transcriptional activity | AID 2551 | P51450 | Drosophila S2 Gal4-RORgamma UAS-luciferase reporter, 20 h | Potency, µM (doses to about 53.6 µM), actives largely listed as inhibitors | actives 5.4% (n = 310,000); further: nearly all actives have a fitted effect of over 60% in size
Target sequence (P51450 whole entry, looked up, the tested form may be a part): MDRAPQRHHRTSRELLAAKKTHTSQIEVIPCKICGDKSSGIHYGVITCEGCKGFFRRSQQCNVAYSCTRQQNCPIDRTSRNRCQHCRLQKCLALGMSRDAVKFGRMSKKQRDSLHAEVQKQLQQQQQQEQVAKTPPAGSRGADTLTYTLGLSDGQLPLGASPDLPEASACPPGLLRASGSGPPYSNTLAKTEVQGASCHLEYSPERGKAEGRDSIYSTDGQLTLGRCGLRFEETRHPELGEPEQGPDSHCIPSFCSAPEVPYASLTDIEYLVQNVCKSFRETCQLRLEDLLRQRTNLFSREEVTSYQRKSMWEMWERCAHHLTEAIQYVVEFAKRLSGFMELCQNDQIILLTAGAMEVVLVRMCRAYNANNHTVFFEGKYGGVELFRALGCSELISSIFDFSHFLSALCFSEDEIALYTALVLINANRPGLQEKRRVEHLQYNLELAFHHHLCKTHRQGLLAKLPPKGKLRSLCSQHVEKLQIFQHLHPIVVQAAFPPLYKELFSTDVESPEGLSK
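ROR gamma transcriptional activity was tracked as Gal4-UAS luciferase output in stably transfected Drosophila Schneider cells, with compound added 1 hr before 700 uM copper sulfate induction and a 20 hr ambient-temperature incubation.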
Gal4-VP16 FLuc – Gal4-VP16 reporter inhibition counter-screen; actives 3.5% (n = 310,000); Drosophila S2 Gal4-VP16 UAS-luciferase, luminescence, 20 h; AID 2546; Potency, µM (top dose mostly 53.6 µM), actives largely listed as inhibitors;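 further: Gal4-VP16 expression switched on by copper sulfate through the metallothionein promoter; nearly all actives have a fitted effect of over 50% in size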
ELG1 repair inh – blocks ELG1-dependent DNA repair in HEK293T cells. HEK293T ELG1-luciferase reporter, luminescence, 16 h; DNA damage induced by 5-fluorouridine. Potency, µM (highest dose often 46.1 µM), usual class: inhibitors. actives 2.3% (n = 330,000). AID 504467; further: nearly all actives have a fitted effect of over 55% in size
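In this reporter screen, reduction of luminescence relative to DMSO vehicle indicated activity. Compounds and 5-fluorouridine were added together to 2,000 cells per well, incubated for 16 hr at 37 °C, then developed with ONE-Glo.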
MCF10A rerep – inducers of DNA re-replication in MCF 10A breast cells | MCF 10A DNA re-replication, Hoechst nuclear intensity, 48 h | Potency, µM (highest dose often 46.1 µM), usual class: activators | actives 2.9% (n = 350,000) | AID 624296; further: nearly all actives have a fitted effect of over 50% in size
Large screens that a line does not name were inactive; ! = a repeat was not active. An excerpt weighted towards active compounds, which were near 10% of everything screened. The call rests on the fitted dose curve; in most records, active means well fitted curve in the direction sought with a large enough effect; inconclusive means small, poorly fitted or top-dose-only effect, or another doubt; inactive means no such curve, though single readings can be large; an effect the other way counts as inactive or inconclusive.

CCCOc1ccc(CN(CCC#N)C(=S)NC(=O)c2ccccc2)cc1	SW480 rerep inconclusive, RORgamma inh 0.32µM, Gal4-VP16 FLuc 0.56µM, ELG1 repair inh inconclusive, MCF10A rerep inconclusive
O=C(Nc1cccc(Cl)c1)c1ccc(-n2cncn2)c([N+](=O)[O-])c1	RORgamma inh inconclusive, ELG1 repair inh inconclusive
O=C1C=C(c2ccc3[nH]ccc3c2)C[C@@H](c2ccc(Cl)cc2)C1	ELG1 repair inh inconclusive, MCF10A rerep 10µM (no result: RORgamma inh, Gal4-VP16 FLuc)
Cc1ccc(NCc2nnc(SCC(=O)NNC(=O)Cc3ccccc3)n2C)cc1	none
COc1ccccc1NS(=O)(=O)c1ccc(C(=O)NCC(c2ccco2)N2CCCCC2)cc1 (centres undefined)	none (no result: RORgamma inh, Gal4-VP16 FLuc, ELG1 repair inh)
Cc1ccc2[nH]c(C(=O)NN=C3CCCCC3)c(-c3ccccc3)c2c1	SW480 rerep inconclusive, RORgamma inh 5µM, Gal4-VP16 FLuc 10µM, ELG1 repair inh inconclusive, MCF10A rerep 16µM
C/C(=N\NC(=O)c1cc(O)cc(O)c1)c1ccc(NC(=O)Cc2ccccc2)cc1	RORgamma inh inconclusive, ELG1 repair inh inconclusive
CCCCCCCCCCCCCCCC(=O)NC(C)C	none (no result: SW480 rerep, ELG1 repair inh, MCF10A rerep)
Cc1ccc(C2(C)NC(=O)N(CC(=O)Nc3ccc(Cl)c(S(=O)(=O)N4CCCCC4)c3)C2=O)cc1 (centres undefined)	ELG1 repair inh inconclusive (no result: RORgamma inh, Gal4-VP16 FLuc)
O=c1c2sccc2[nH]c(=S)n1Cc1ccccc1	RORgamma inh 1.8µM, Gal4-VP16 FLuc 2.8µM
Cc1[nH]c(=S)sc1Cc1ccc(Cl)c(Cl)c1	RORgamma inh 15.8µM, Gal4-VP16 FLuc inconclusive (no result: SW480 rerep, MCF10A rerep)
O=C(CSc1nc2ccccc2s1)NCC1CCCO1 (centres undefined)	none
Cc1cc(C)n(CC(=O)N/N=C/c2cc(Br)cc([N+](=O)[O-])c2O)n1	RORgamma inh 0.631µM, Gal4-VP16 FLuc 0.891µM, ELG1 repair inh inconclusive, MCF10A rerep inconclusive
Cc1ncsc1C(=O)Nc1nc2c(s1)CCCC2	SW480 rerep inconclusive, ELG1 repair inh inconclusive
Cc1ccc(NC(=S)N/N=C/c2ccc(OCCC(C)C)cc2)c(C)c1	RORgamma inh 6.3µM, Gal4-VP16 FLuc 3.2µM, MCF10A rerep inconclusive
CN(C)CCCN1C(=O)c2cccc3c([N+](=O)[O-])ccc(c23)C1=O	SW480 rerep 5.8µM, RORgamma inh 1.41µM, Gal4-VP16 FLuc 1.12µM, ELG1 repair inh 13µM, MCF10A rerep 5.8µM
CCOc1ccccc1CNC(=O)c1cc2occc2n1C	none
CC(=O)OCC(=O)[C@]1(O)C(OC(C)=O)CC2C3CCC4=CC(=O)C=C[C@@]4(C)[C@]3(F)C(O)C[C@]21C (some centres undefined)	none (no result: SW480 rerep, ELG1 repair inh, MCF10A rerep)
O=C(CCn1cnc(-c2ccccc2)c1-c1ccccc1)N/N=C/c1ccc(O)cc1	SW480 rerep inconclusive, ELG1 repair inh inconclusive, MCF10A rerep inconclusive
CN(C)S(=O)(=O)c1ccc2c(c1)Cc1cc(S(=O)(=O)N(C)C)ccc1-2	ELG1 repair inh 2.31µM
Cn1c(SCC(=O)N2CCCC2)nc2ccccc21	none
CCOC(=O)c1nc(S(C)(=O)=O)ncc1Cl	SW480 rerep inconclusive, RORgamma inh 4µM, Gal4-VP16 FLuc 5µM, ELG1 repair inh inconclusive
O=C(O)c1cc(-c2ccc3ccccc3c2)nc2ccc(F)cc12	RORgamma inh 22µM, ELG1 repair inh inconclusive, MCF10A rerep inconclusive
Cc1ccc(NC(=S)NCc2cccn2C)cc1	SW480 rerep 21µM, RORgamma inh 4µM, Gal4-VP16 FLuc inconclusive
Cc1oc(-c2nc3ccccc3n2C)cc1C(=O)c1ccccc1	SW480 rerep inconclusive, RORgamma inh 11µM, Gal4-VP16 FLuc inconclusive, ELG1 repair inh inconclusive, MCF10A rerep inconclusive
Fc1ccc(Nc2nc(N3CCOCC3)nc(N3CCOCC3)n2)cc1	ELG1 repair inh inconclusive
COc1cccc(C(=O)NC(=S)Nc2nnn(C)n2)c1	RORgamma inh 8.91µM, Gal4-VP16 FLuc 11.2µM
O=[N+]([O-])C(=C1Nc2ccccc2N1)C(Cl)=C(Cl)Cl	RORgamma inh 11µM, Gal4-VP16 FLuc inconclusive, ELG1 repair inh inconclusive, MCF10A rerep inconclusive
Cc1c(C(=O)N2CCCCC2C)sc2ncnc(N3CCc4ccccc4C3)c12 (centres undefined)	ELG1 repair inh 21µM, MCF10A rerep inconclusive
Cc1cc(/C=N/Nc2nc(N)ncc2[N+](=O)[O-])c(C)n1-c1cccc(C(F)(F)F)c1	RORgamma inh 6.3µM, Gal4-VP16 FLuc inconclusive, ELG1 repair inh inconclusive (no result: SW480 rerep, MCF10A rerep)
CC(C)(C)CC(=O)Nc1nnc(C(F)(F)F)s1	RORgamma inh inconclusive
COc1ccc(CNC(=O)C(C)Sc2nc3ccccc3c(=O)n2CC2CCCO2)cc1 (centres undefined)	none (no result: RORgamma inh, Gal4-VP16 FLuc)
O=C(Cc1ccccc1)N/N=C/c1ccc([N+](=O)[O-])s1	SW480 rerep inconclusive, RORgamma inh inconclusive, Gal4-VP16 FLuc inconclusive, MCF10A rerep inconclusive
O=C(N/N=C/c1sc2ccccc2c1O)c1ccccc1	SW480 rerep 2.6µM, RORgamma inh 1.8µM, Gal4-VP16 FLuc 1.6µM, ELG1 repair inh inconclusive, MCF10A rerep inconclusive
COc1cc(C)c(C(C)C)cc1S(=O)(=O)n1cnc(C)c1	SW480 rerep 5.17µM, MCF10A rerep inconclusive
O=C(NCCc1ccc([N+](=O)[O-])cc1)c1ccccc1	ELG1 repair inh inconclusive
COc1cccc(/C=N/n2c(C3CCCCC3)n[nH]c2=S)c1	RORgamma inh 4.5µM, Gal4-VP16 FLuc 10µM, MCF10A rerep inconclusive
COCc1ccc(-c2c(-c3ccsc3)oc(=O)c3cc(OC)c(OC)cc23)cc1	ELG1 repair inh inconclusive, MCF10A rerep 3.7µM (no result: RORgamma inh, Gal4-VP16 FLuc)
Cc1nn(-c2ccccc2)c(Cl)c1CN(C(=O)CCl)c1ccc(Cl)cc1	SW480 rerep 3.26µM, Gal4-VP16 FLuc inconclusive, ELG1 repair inh inconclusive, MCF10A rerep inconclusive
S=C(NCc1ccncc1)NC1CCCC1	ELG1 repair inh inconclusive
Cc1ccc(C(=O)O)cc1NC(=S)NCCc1ccccc1	none
COc1ccc(-n2c(-c3ccc(Br)cc3)nc(=S)c3c2CCCC3)cc1	RORgamma inh 7.94µM, Gal4-VP16 FLuc 10µM
COc1cc(C(=O)NC(=S)Nc2ccc(Cl)c(C(=O)O)c2)cc(OC)c1OC	MCF10A rerep inconclusive
COc1ccc(OC)c2c1C(=O)C(Cl)=C(Cl)C2=O	SW480 rerep inconclusive, RORgamma inh 5.01µM, Gal4-VP16 FLuc 5.01µM, ELG1 repair inh 20.6µM, MCF10A rerep 2.59µM
CCN(c1ccccc1)S(=O)(=O)c1ccc(OC)c(NC(=O)Cc2ccc(OC)c(OC)c2)c1	ELG1 repair inh 18µM (no result: RORgamma inh, Gal4-VP16 FLuc)

Screening results: PubChem BioAssay, National Center for Advancing Translational Sciences (NCATS)
